In PubChem BioAssay AID1159580 (chemical genetic matrix, 2015):
The whole screen tested about 5,500 compounds, of which about 2,000 (36%) were called active. Inconclusive results (about 18%) are left out. Cut-off read from the data, not from the text of the source: active = normalized growth mostly below about 0.91 (no sharp cut-off); inconclusive = no clear call, values can overlap the other calls; inactive = mostly above about 0.92. Some of the results follow.

Assay: chemical genetic growth profiling, strain panel (AID 1159580);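 note: tested at 20 µM; growth read once vehicle control cultures reached saturation at 30 °C; 1 = growth at the plate median or of vehicle wells; lower values mean less growth of the strain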
Conditions: S. cerevisiae deletion strains, growth OD
[1] = locus YDL101C, strain DUN1, stronger effect = lower value
[2] = locus YHR030C, strain SLT2, stronger effect = lower value
[3] = locus YJL187C, strain SWE1, stronger effect = lower value
[4] = locus YHR079C, strain IRE1, stronger effect = lower value
[5] = locus YJL095W, strain BCK1, stronger effect = lower value
[6] = locus YJR066W, strain TOR1, stronger effect = lower value
[7] = locus YLR113W, strain HOG1, stronger effect = lower value
[8] = locus YNL183C, strain NPR1, stronger effect = lower value
[9] = locus YOR231W, strain MKK1, stronger effect = lower value
[10] = locus YPL256C, strain CLN2, stronger effect = lower value

Measured: normalized growth

COC(=O)C1Cc2c([nH]c3ccccc23)C2(CCN(C)CC2)N1 (configuration not stated)
inactive: locus YAL013W, strain DEP1, stronger effect = lower value 1.01 | locus YBR229C, strain ROT2, stronger effect = lower value 0.989 | [1] 0.995 | locus YDL134C, strain PPH21, stronger effect = lower value 0.981 | locus YDR150W, strain NUM1, stronger effect = lower value 0.986 | locus YEL061C, strain CIN8, stronger effect = lower value 0.993 | locus YGR078C, strain PAC10, stronger effect = lower value 0.993 | [2] 0.985 | locus YHR087W, strain rtc3, stronger effect = lower value 0.998 | [3] 0.996 | locus YJR043C, strain POL32, stronger effect = lower value 1 | locus YJR075W, strain HOC1, stronger effect = lower value 0.998 | locus YLR039C, strain RIC1, stronger effect = lower value 0.975 | locus YLR058C, strain SHM2 (second series), stronger effect = lower value 1.01 | locus YLR085C, strain ARP6, stronger effect = lower value 1.01 | locus YLR262C, strain YPT6, stronger effect = lower value 0.981 | locus YML094W, strain GIM5, stronger effect = lower value 0.961 | locus YMR219W, strain ESC1, stronger effect = lower value 0.995 | locus YMR263W, strain SAP30, stronger effect = lower value 1.02 | locus YNL128W, strain TEP1, stronger effect = lower value 0.973 | locus YNL153C, strain GIM3, stronger effect = lower value 0.999 | locus YNL298W, strain CLA4 (second series), stronger effect = lower value 1.02 | locus YNL322C, strain KRE1, stronger effect = lower value 0.987 | locus YNR030W, strain Alg12, stronger effect = lower value 1.01 | locus YOL006C, strain TOP1, stronger effect = lower value 1 | locus YPL055C, strain LGE1, stronger effect = lower value 1.01 | locus YPL241C, strain CIN2, stronger effect = lower value 0.977 | locus YPR135W, strain CTF4, stronger effect = lower value 0.944

CCCNCCCCCC[N+](C)(C)C
inactive: [2] 1.02 | [4] 0.975 | [5] 0.979 | [6] 0.927 | [7] 1.02 | [8] 0.932 | [9] 0.984 | [10] 0.989

Cc1cc(-n2c(=O)[nH]c(=O)n(C)c2=O)ccc1Oc1ccc(SC(F)(F)F)cc1
active: locus YAL026C, strain drs2, stronger effect = lower value 0.602 | locus YAL030W, strain snc1, stronger effect = lower value 0.565 | locus YBL061C, strain skt5, stronger effect = lower value 0.688 | locus YBR009C, strain hhf1, stronger effect = lower value 0.552 | locus YBR023C, strain chs3, stronger effect = lower value 0.742 | locus YBR171W, strain sec66, stronger effect = lower value 0.802 | locus YBR231C, strain swc5, stronger effect = lower value 0.868 | locus YCL011C, strain gbp2, stronger effect = lower value 0.548 | locus YCL016C, strain dcc1, stronger effect = lower value 0.905 | locus YCL061C, strain MRC1, stronger effect = lower value 0.792 | locus YCR088W, strain abp1, stronger effect = lower value 0.793 | locus YDL005C, strain med2, stronger effect = lower value 0.583 | locus YDL040C, strain nat1, stronger effect = lower value 0.863 | locus YDR001C, strain nth1, stronger effect = lower value 0.845 | locus YDR137W, strain rgp1, stronger effect = lower value 0.405 | locus YDR159W, strain sac3, stronger effect = lower value 0.532 | locus YDR195W, strain ref2 0.418 | locus YDR297W, strain sur2, stronger effect = lower value 0.695 | locus YDR334W, strain swr1, stronger effect = lower value 0.855 | locus YDR335W, strain msn5, stronger effect = lower value 0.661 | locus YDR392W, strain spt3, stronger effect = lower value 0.141 | locus YEL003W, strain gim4, stronger effect = lower value 0.704 | locus YEL061C, strain CIN8 (second series), stronger effect = lower value 0.647 | locus YER111C, strain swi4, stronger effect = lower value 0.75 | locus YFR010W, strain ubp6, stronger effect = lower value 0.76 | locus YGL173C, strain kem1, stronger effect = lower value 0.895 | locus YGL227W, strain vid30, stronger effect = lower value 0.867 | locus YGL240W, strain doc1, stronger effect = lower value 0.629 | locus YGL253W, strain hxk2, stronger effect = lower value 0.701 | [2] 0.811 | [4] 0.786 | locus YHR142W, strain chs7, stronger effect = lower value 0.318 | locus YJL092W, strain hpr5, stronger effect = lower value 0.844 | locus YJL095W, strain BCK1 (second series), stronger effect = lower value 0.754 | [5] 0.724 | locus YJL154C, strain vps35, stronger effect = lower value 0.644 | locus YJL164C, strain tpk1, stronger effect = lower value 0.346 | locus YJL166W, strain qcr8, stronger effect = lower value 0.383 | [3] 0.546 | [6] 0.75 | locus YKL160W, strain elf1, stronger effect = lower value 0.69 | locus YKR026C, strain gcn3, stronger effect = lower value 0.707 | locus YKR091W, strain srl3, stronger effect = lower value 0.908 | locus YLL001W, strain dnm1, stronger effect = lower value 0.844 | locus YLL026W, stronger effect = lower value 0.169 | locus YLL041C, strain sdh2, stronger effect = lower value 0.775 | locus YLR027C, strain aat2, stronger effect = lower value 0.589 | [7] 0.764 | locus YLR221C, strain rsa3, stronger effect = lower value 0.436 | locus YLR258W, strain gsy2, stronger effect = lower value 0.705 | locus YLR262C, strain YPT6 (second series), stronger effect = lower value 0.367 | locus YLR320W, strain mms22, stronger effect = lower value 0.823 | locus YLR342W, strain FKS1, stronger effect = lower value 0.864 | locus YLR357W, strain rsc2, stronger effect = lower value 0.581 | locus YLR370C, strain arc18, stronger effect = lower value 0.886 | locus YML120C, strain ndi1, stronger effect = lower value 0.844 | locus YMR058W, strain fet3, stronger effect = lower value 0.705 | locus YMR125W, strain sto1, stronger effect = lower value 0.709 | locus YMR205C, strain PFK2, stronger effect = lower value 0.705 | locus YMR231W, strain pep5, stronger effect = lower value 0.703 | locus YNL071W, strain lat1, stronger effect = lower value 0.422 | [8] 0.81 | locus YNL209W, strain ssb2, stronger effect = lower value 0.915 | locus YNL248C, strain rpa49, stronger effect = lower value 0.635 | locus YOR001W, strain rrp6, stronger effect = lower value 0.888 | locus YOR070C, strain gyp1, stronger effect = lower value 0.754 | locus YOR083W, strain WHI5, stronger effect = lower value 0.758 | locus YOR106W, strain vam3, stronger effect = lower value 0.424 | [9] 0.804 | locus YOR265W, strain rbl2, stronger effect = lower value 0.893 | locus YOR270C, strain vph1, stronger effect = lower value 0.344 | locus YOR290C, strain snf2, stronger effect = lower value 0.763 | locus YPL051W, strain arl3, stronger effect = lower value 0.636 | locus YPL078C, strain atp4, stronger effect = lower value 0.547 | locus YPL106C, strain sse1, stronger effect = lower value 0.469 | [10] 0.764
inactive: locus YAL021C, strain ccr4, stronger effect = lower value 0.925 | locus YBR279W, strain paf1, stronger effect = lower value 0.935 | locus YCL069W, strain vba3, stronger effect = lower value 0.978 | locus YDR069C, strain doa4, stronger effect = lower value 0.941 | locus YEL037C, strain rad23, stronger effect = lower value 0.933 | locus YER015W, strain faa2, stronger effect = lower value 0.994 | locus YER016W, strain bim1, stronger effect = lower value 0.935 | locus YER155C, strain BEM2 (second series), stronger effect = lower value 0.968 | locus YGL167C, strain pmr1, stronger effect = lower value 1.02 | locus YHR013C, strain ard1, stronger effect = lower value 0.998 | locus YHR027C, strain rpn1, stronger effect = lower value 0.969 | locus YJL115W, strain asf1, stronger effect = lower value 0.926 | locus YJL129C, strain trk1, stronger effect = lower value 0.882 | locus YLR384C, strain iki3, stronger effect = lower value 1.03 | locus YMR129W, stronger effect = lower value 1.02 | locus YNL322C, strain KRE1 (second series), stronger effect = lower value 1.03 | locus YNR049C, strain mso1, stronger effect = lower value 0.98 | locus YOR080W, strain dia2, stronger effect = lower value 1.02 | locus YPL240C, strain hsp82, stronger effect = lower value 0.954

Nc1ccccc1C(=O)N/N=C\c1cc(Br)ccc1O
inactive: locus YAR019C, strain CDC15, stronger effect = lower value 0.985 | locus YBL105C, strain PKC1, stronger effect = lower value 0.984 | locus YBR135W, strain CKS1, stronger effect = lower value 0.981 | locus YBR136W, strain MEC1, stronger effect = lower value 0.982 | locus YBR160W, strain CDC28, stronger effect = lower value 0.989 | locus YDL017W, strain CDC7, stronger effect = lower value 0.98 | locus YDL028C, strain MPS1, stronger effect = lower value 0.976 | [1] 0.984 | locus YDL108W, strain KIN28, stronger effect = lower value 0.982 | locus YDL132W, strain cdc53, stronger effect = lower value 0.97 | locus YDL214C, strain PRR2, stronger effect = lower value 0.972 | locus YDR052C, strain DBF4, stronger effect = lower value 0.99 | locus YDR054C, strain cdc34, stronger effect = lower value 0.97 | locus YDR226W, strain ADK1, stronger effect = lower value 0.96 | locus YDR477W, strain SNF1, stronger effect = lower value 0.961 | locus YER123W, strain YCK3, stronger effect = lower value 0.877 | locus YER133W, strain GLC7, stronger effect = lower value 0.979 | locus YFL009W, strain cdc4, stronger effect = lower value 0.965 | locus YFL029C, strain CAK1, stronger effect = lower value 0.971 | locus YFR003C, strain YPI1, stronger effect = lower value 0.974 | locus YFR019W, strain FAB1, stronger effect = lower value 0.985 | locus YFR028C, strain CDC14, stronger effect = lower value 0.985 | locus YGR040W, strain KSS1, stronger effect = lower value 0.982 | locus YGR052W, strain FMP48, stronger effect = lower value 0.925 | [2] 0.855 | [4] 0.828 | locus YHR082C, strain KSP1, stronger effect = lower value 1.02 | locus YHR205W, strain SCH9, stronger effect = lower value 0.866 | locus YIL147C, strain SLN1, stronger effect = lower value 0.981 | [5] 0.798 | locus YJL128C, strain PBS2, stronger effect = lower value 0.933 | locus YJL157C, strain FAR1, stronger effect = lower value 0.947 | locus YJR016C, strain ILV3, stronger effect = lower value 0.976 | locus YJR066W, strain TOR1 (second series), stronger effect = lower value 0.903 | [6] 0.976 | locus YKL048C, strain ELM1, stronger effect = lower value 0.928 | locus YKL067W, strain YNK1, stronger effect = lower value 0.948 | locus YKL101W, strain HSL1, stronger effect = lower value 0.901 | locus YKL193C, strain SDS22, stronger effect = lower value 0.976 | locus YKL203C, strain TOR2, stronger effect = lower value 1.02 | locus YLR133W, strain CKI1, stronger effect = lower value 0.927 | locus YLR403W, strain SFP1, stronger effect = lower value 0.88 | locus YML070W, strain DAK1, stronger effect = lower value 0.901 | locus YMR001C, strain CDC5, stronger effect = lower value 0.986 | locus YMR205C, strain PFK2 (second series), stronger effect = lower value 0.939 | locus YMR277W, strain FCP1, stronger effect = lower value 0.976 | locus YNL006W, strain LST8, stronger effect = lower value 0.995 | locus YNL020C, strain ARK1, stronger effect = lower value 0.929 | locus YNL161W, strain CBK1, stronger effect = lower value 0.979 | [8] 0.958 | locus YNL207W, strain RIO2, stronger effect = lower value 0.979 | locus YNL222W, strain SSU72, stronger effect = lower value 0.981 | locus YNL307C, strain MCK1 (second series), stronger effect = lower value 0.871 | locus YOL078W, strain AVO1, stronger effect = lower value 0.984 | locus YOL136C, strain PFK27, stronger effect = lower value 0.898 | locus YOR061W, strain CKA2, stronger effect = lower value 0.922 | locus YOR119C, strain RIO1, stronger effect = lower value 1.08 | [9] 0.871 | locus YOR329C, strain SCD5, stronger effect = lower value 0.98 | locus YPL031C, strain PHO85, stronger effect = lower value 0.95 | locus YPL153C, strain RAD53, stronger effect = lower value 0.927 | locus YPL204W, strain HRR25, stronger effect = lower value 0.947 | locus YPL209C, strain IPL1, stronger effect = lower value 0.985 | locus YPR025C, strain CCL1, stronger effect = lower value 0.979 | locus YPR106W, strain ISR1, stronger effect = lower value 0.968 | locus YPR111W, strain DBF20, stronger effect = lower value 0.969 | strain NNK1, stronger effect = lower value 0.988 | strain TSCII, stronger effect = lower value 0.99
active: locus YGR092W, strain DBF2, stronger effect = lower value 0.452 | [7] 0.784 | [10] 0.779
